Shown are actives, neighbours in structure and some others; about 3.1% of the full set was active somewhere.
miR-122 sensor: miR-122 inhibition in Huh7 cells; AID 602342; 0.3% of 340,000 active; Huh7 miR-122 Renilla luciferase sensor, 48 h; neutral wells = 0, positive control = 100; activation (reporter increase), % at 12.5 µM;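 active = mean replicate activation score at least 90 and every replicate individually at or above 90; inconclusive = only one of the two criteria met; inactive = neither criterion met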;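 note: higher luciferase means less miR-122 activity so hits act as miR-122 inhibitors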
HIV Env fusion: blocks HIV Env-driven cell-cell fusion. HeLa-JRFL Env/CEM21 cell fusion, luciferase. inhibition, % at 12.3 µM. 1.1% of 360,000 active. AID 651610;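 active = mean replicate inhibition score of at least 50 and every replicate individually at or above 50; inconclusive = only one of the two criteria met; inactive = mean below 50 and not all replicates reaching 50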;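 note: 0% = plate neutral controls and 100% = maraviroc near 300 nM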
C2C12 statin: suppressors of simvastatin-induced myotoxicity in C2C12 myotubes; ATP luminescence, 48 h; scaled: DMSO 0, geranylgeraniol control 100; rescue of ATP level, % at 7.49 µM; 0.78% of 330,000 active; AID 602340;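 active = mean ATP rescue above about 67%, or every replicate alone reaching that limit, limit read from the data, passing the limit was not always enough; inconclusive = no clear call, values can overlap the other calls; inactive = mean under the limit and some replicate under it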;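 note: myotubes were challenged with 10 µM simvastatin during compound exposure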
PAX8 inh HTS: inhibitors of PAX8 transcriptional activity in RMG-I cells. 1.2% of 360,000 active. inhibition, % at 12.6 µM. AID 652154. RMG-I TPO-luciferase reporter, SteadyGlo, 24 h;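 active = mean replicate inhibition at least 60% with every replicate also reaching 60%; inconclusive = only one of the two criteria is met; inactive = mean below 60% and not all replicates reaching 60%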;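 note: luciferase light reporting Pax8 driven TPO promoter activity; plate controls were median of neutral control wells for no effect and mitoxantrone controls for full effect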
EWS-Fli block: blocks EWS/Fli oncoprotein-driven transcription. inhibition, % at 12.6 µM. AID 651661. 0.67% of 350,000 active. A673 NR0B1-luciferase reporter, viability-normalised;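 active = mean inhibition of at least 50% after viability correction, with every replicate also passing that limit; inconclusive = mean reaches 50% but only one of two replicates passes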;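 note: firefly luciferase signal divided by Alamar Blue viability fluorescence both relative to DMSO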
GSIS activator: GLuc luminescence reporter in INS-1E cells, primary screen for activators of glucose-dependent secretion of insulin. INS-1E GLuc reporter insulin secretion, 2-3 h. activation, % at 16.6 µM. 0.61% of 370,000 active;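 active = lowest replicate activation of at least 40%, so every replicate reaches that level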;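 note: 0% = median of neutral control wells and 100% = median of IBMX positive control wells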
The depositor's hits bear a star; [ ] = dose if it differs, or a comment.

Cn1c(=O)c2c(ncn2Cc2ccc(Cl)c(Cl)c2)n(C)c1=O was read as miR-122 sensor -18, HIV Env fusion 66*, C2C12 statin 63 and GSIS activator -5.
`CCn1ccc(=N)cc1` gave miR-122 sensor -5, C2C12 statin 113* and GSIS activator -3.
Screening CCN(CC)CC(=O)n1c2c(c3ccccc31)CCCC2 returned miR-122 sensor -4 and C2C12 statin 124*.
C/C(=N\NC(=O)CC1N=C(Cc2ccccc2)NNC1=O)c1ccc(Cl)cc1Cl (configuration not stated) was read as miR-122 sensor -2, C2C12 statin -4 and GSIS activator 142*.
Screening C[C@H](CO)N1C[C@H](C)[C@H](CN(C)S(C)(=O)=O)Oc2ccc(NC(=O)CCCCCC(=O)Nc3ccccc3N)cc2C1=O returned PAX8 inh HTS -11, EWS-Fli block 6 and GSIS activator 7.
For Cc1cc(C(=O)N2CCN(Cc3ccc4c(c3)OCO4)CC2)cs1 the results were miR-122 sensor 0, C2C12 statin 92*, EWS-Fli block 1 and GSIS activator -6.
`CC(C)=CCC/C(C)=C/CNC(=O)C[C@H]1C[C@H](C(=O)N2CCOCC2)[C@@]2(C)c3[nH]c4ccc(Cl)cc4c3CCN2C1=O` gave miR-122 sensor -16, HIV Env fusion 8, C2C12 statin -1, PAX8 inh HTS 104*, EWS-Fli block 36 and GSIS activator -22.
Screening C[C@@H]1CN([C@H](C)CO)C(=O)Cc2cc(NC(=O)CCCCCC(=O)Nc3ccccc3N)ccc2O[C@@H]1CN(C)Cc1ccc(Oc2ccccc2)cc1 returned miR-122 sensor -7[16.7 µM], HIV Env fusion 56*[16.7 µM], C2C12 statin 27, PAX8 inh HTS inconclusive, EWS-Fli block 20 and GSIS activator 8.
Screening S=c1[nH]nc(-c2cccnc2)n1/N=C/c1ccc(Br)s1 returned miR-122 sensor -15, HIV Env fusion 20, PAX8 inh HTS 10 and GSIS activator -14.
CC(=C/c1ccccc1)/C=N/NC(=O)c1nnn(-c2nonc2N)c1CN1CCC(C)CC1 was read as miR-122 sensor 1, HIV Env fusion 22, C2C12 statin 4, PAX8 inh HTS 39, EWS-Fli block 5 and GSIS activator -39.
COCc1cn(CC[C@H]2CC[C@H](NC(=O)Nc3ccc(C(F)(F)F)cc3)[C@@H](CO)O2)nn1 was read as C2C12 statin 0 and GSIS activator 5.
For O=C(C[C@H]1C=C[C@H](NC(=O)CCN2CCCCC2)[C@H](CO)O1)Nc1ccccc1 the results were EWS-Fli block -4 and GSIS activator 15.
For C[C@@H]1CN([C@H](C)CO)C(=O)Cc2cc(NC(=O)Nc3ccc4c(c3)OCO4)ccc2O[C@H]1CN(C)S(=O)(=O)c1cccs1 the results were miR-122 sensor -7[16.7 µM], HIV Env fusion 9[16.7 µM], C2C12 statin 6, PAX8 inh HTS -30, EWS-Fli block 1 and GSIS activator 2.
`Cc1ccc(C)c(NC(=O)Cn2nnc(C(=O)NCc3ccco3)c2N)c1` gave miR-122 sensor 10, HIV Env fusion 2, C2C12 statin 10, PAX8 inh HTS 35, EWS-Fli block 28 and GSIS activator -1.
For O=C1c2ccccc2-c2onc3ccc(Oc4ccccc4)c1c23 the results were miR-122 sensor -11, HIV Env fusion -359, C2C12 statin 100* and GSIS activator -17.
Screening C[C@@H]1CCCCO[C@H](CN(C)S(=O)(=O)c2ccccc2)[C@@H](C)CN([C@@H](C)CO)C(=O)c2cc(NC(=O)Nc3ccc(C(F)(F)F)cc3)ccc2O1 returned miR-122 sensor 3[16.7 µM], HIV Env fusion 2[16.7 µM], PAX8 inh HTS 72*, EWS-Fli block 8 and GSIS activator 4.
For CCCNC(=O)C[C@@H]1C[C@H]2c3cc(N(C)C)ccc3O[C@H]2[C@@H](CO)O1 the results were miR-122 sensor 4[16.7 µM], C2C12 statin -3, EWS-Fli block -3 and GSIS activator 7.
Screening CCOCCCn1c(SCC(=O)NCc2ccco2)nc2c(sc3ccccc32)c1=O returned miR-122 sensor -3, HIV Env fusion 56*, C2C12 statin -9 and GSIS activator -5.
For C[C@H]1CCCCO[C@H](CN(C)Cc2ccc(Cl)c(Cl)c2)[C@@H](C)CN([C@@H](C)CO)C(=O)c2cc(NS(=O)(=O)c3ccc(F)cc3)ccc2O1 the results were PAX8 inh HTS 35, EWS-Fli block -42 and GSIS activator -24.
CO[C@@H]1CN(C)C(=O)c2ccc(NC(=O)C3CCCC3)cc2OC[C@@H](C)N(C(=O)CC2CC2)C[C@@H]1C was read as HIV Env fusion 6[16.7 µM], C2C12 statin 13, PAX8 inh HTS -3, EWS-Fli block 1 and GSIS activator 12.
For COc1ccc(S(=O)(=O)Nc2ccc3c(c2)C(=O)N([C@H](C)CO)C[C@@H](C)[C@@H](CN(C)C(=O)NC(C)C)O3)cc1 the results were miR-122 sensor 11[16.7 µM], HIV Env fusion -15[16.7 µM], EWS-Fli block 16 and GSIS activator 14.
`CCCCNC(=S)NNC(=O)c1c(Cl)c(C)nn1C` gave HIV Env fusion 1, PAX8 inh HTS -20, EWS-Fli block 71* and GSIS activator -9.
Screening O=C(C[C@H]1CC[C@@H](NC(=O)CN2CCOCC2)[C@H](CO)O1)NCCc1ccncc1 returned miR-122 sensor 14[16.7 µM], HIV Env fusion 6[16.7 µM], C2C12 statin 0, PAX8 inh HTS -14, EWS-Fli block 0 and GSIS activator 11.
Screening Clc1ccc(C(c2nnnn2CCc2ccccc2)N2CCSCC2)cc1 (configuration not stated) returned miR-122 sensor 12, HIV Env fusion 100* and PAX8 inh HTS 17.
